# The list is not random: actives were taken first. Their share in the collection is about 5.9%.
# GLP-1R agonist: agonists of human GLP-1 receptor; HEK293 GLP-1R CRE-luciferase, luminescence, 4-6 h; cells express a hypersensitive GLP-1R form; Potency, µM (doses to about 45.6 µM), without a hit: top-dose activation, actives largely listed as activators; actives 0.007% (n = 380,000); note: % of control where 0% means no effect
# Target sequence (P43220 whole entry, looked up): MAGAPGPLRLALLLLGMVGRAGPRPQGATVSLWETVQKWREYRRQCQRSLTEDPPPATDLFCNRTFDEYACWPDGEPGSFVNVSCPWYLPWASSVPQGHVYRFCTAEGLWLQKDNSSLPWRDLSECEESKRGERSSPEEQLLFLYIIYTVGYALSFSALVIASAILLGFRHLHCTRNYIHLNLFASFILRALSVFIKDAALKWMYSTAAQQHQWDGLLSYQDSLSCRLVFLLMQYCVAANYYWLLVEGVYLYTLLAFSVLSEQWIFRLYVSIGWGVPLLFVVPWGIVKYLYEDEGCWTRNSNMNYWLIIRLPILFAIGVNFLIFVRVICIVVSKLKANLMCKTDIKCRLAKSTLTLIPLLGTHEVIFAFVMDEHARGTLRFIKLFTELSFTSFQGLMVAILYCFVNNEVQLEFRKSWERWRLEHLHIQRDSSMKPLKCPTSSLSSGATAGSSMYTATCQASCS
# RORg inh: ROR gamma (mouse) transcription inhibition. actives 5.4% (n = 310,000). Potency, µM (highest dose often 53.6 µM), for the others: at the highest dose activity change, negative = inhibition, actives largely listed as inhibitors. P51450. AID 2551. Drosophila S2 Gal4-RORgamma UAS-luciferase reporter, 20 h; note: % is set by controls: 0 for no effect and ±100 for the full control effect; nearly all actives have a fitted effect of over 60% in size
#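 A Gal4/UAS one-hybrid system in insect cells: metallothionein-promoter Gal4–ROR gamma fusion plus Photinus luciferase reporter. Copper sulfate 700 uM final, 20 hr ambient incubation, luminescent detection after 10 min with reagent.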
# VP16 counter: Gal4-VP16 reporter inhibition counter-screen; Drosophila S2 Gal4-VP16 UAS-luciferase, luminescence, 20 h; Potency, µM (titrated, usually from 53.6 µM), without a hit: at the top dose activity, negative = inhibition, usual class: inhibitors; actives 3.5% (n = 310,000); AID 2546;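 note: Gal4-VP16 expression switched on by copper sulfate through the metallothionein promoter; % is set by controls: 0 for no effect and ±100 for the full control effect; nearly all actives have a fitted effect of over 50% in size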
# GLP1R cytotox: cytotoxicity counter-screen for GLP-1 receptor inverse agonists; HEK293 cAMP-luciferase reporter cells, luminescence, 24 h; Potency, µM (top dose mostly 38.3 µM), for inactives: at the highest dose activity change, negative = inhibition, actives largely listed as inhibitors; actives 0.13% (n = 410,000);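 note: loss of luciferase light is scored as toxicity; % is set by controls: 0 for no effect and ±100 for the full control effect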
#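 MLSMR compounds, 24 hr on cells at 37 deg C/5% CO2; luminescence after luciferase reagent (12 min RT). Inhibition counted as the undesired cytotoxic outcome.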
# GLP1R inv ag: acts as inverse agonist at human GLP-1 receptor; P43220; HEK293 GLP-1R CRE-luciferase, luminescence, 24 h; GLP-1R form is constitutively active; actives 1.6% (n = 410,000); AID 624417; Potency, µM (titrated, usually from 38.3 µM), for inactives: top-dose activity change, negative = inhibition, actives largely listed as inhibitors; note: % is set by controls: 0 for no effect and ±100 for the full control effect; nearly all actives have a fitted effect of over 55% in size
#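 HEK293 cells stably co-expressing constitutively active GLP-1R and a cAMP-responsive luciferase reporter were seeded in DMEM with 10% Nu serum, given compounds after 12 h, and incubated 24 h at 37 deg C. Luminescence was then read.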
# * = called active by the depositor; ? = inconclusive; . = no result given; [ ] = remark or other dose. Calls come from the whole dose curve; as a rule, active = well fitted curve in the direction sought with a large enough effect; inconclusive = small, poorly fitted or top-dose-only effect, or another doubt; inactive = no such curve, though single readings can be large; an effect the other way counts as inactive or inconclusive. Potency is the fitted concentration of half-maximal effect.
SMILES,GLP-1R agonist,RORg inh,VP16 counter,GLP1R cytotox,GLP1R inv ag
CC1CCCCC1NC(=O)/C(C#N)=C/c1ccccc1F (centres undefined),-7%,11µM*,11µM*,?,?
CC1(C(=O)NCc2ccc(F)c(F)c2)Cc2c(-c3ccccc3)ccnc2O1 (centres undefined),6%,.,.,-5%,?
COc1ccccc1CNC(=O)CCCc1nnc2n(CC(C)C)c(=O)c3sccc3n12,.,.,.,-12%,2%
CCCn1c(NC(=O)c2ccc(Br)cc2)nc2ccccc21,-10%,1µM*,1.3µM*,0%,4%
COc1ccccc1CNc1ncncc1-c1ccc(N(C)C)cc1,.,22µM*,-22%,.,.
CCOCCO,.,-11%,2%,.,.
O=C(CCc1ccccc1)c1ccc2c(c1)OCCCO2,4%,0%,2%,3%,-2%
CC(=O)OC1CC[C@]2(C)C(CC[C@@]3(C)C2C(=O)C=C2C4C(C)C(C)CC[C@@]4(C(=O)O)CCC23C)C1(C)C (some centres undefined),.,0.63µM*,-8%,.,.
Cc1ccc(SCC(CC(C)C)N2CCN(C)CCC2=O)cc1 (centres undefined),.,-23%,-16%,.,.
CCN(C(=O)Cn1c(=O)n(CC2CCC(C(=O)NC)CC2)c(=O)c2sccc21)c1ccccc1 (centres undefined),.,.,.,5%,2%
O=C(/C=C/c1ccccc1)CC(O)(c1ccccc1)C(F)(F)C(F)F (centres undefined),-22%,?,?,6%,?
CCC1CCCCN1C(=S)NC(=O)c1cccc([N+](=O)[O-])c1 (centres undefined),-1%,0.28µM*,-89%,-25%,-10%
O=[N+]([O-])C(/C=C(\Cl)[N+](=O)[O-])=C(N1CCCCC1)N1CCCCC1,16%,?,14µM*,-22%,2%
S=C(NCCc1ccccc1)Nc1ncccn1,11%,.,.,-2%,11%
CCOC(=O)c1n[nH]n2c1nc(=S)c1ccccc12,7%,6.3µM*,?,-25%,-14%
C=CCOc1ccc(CNn2cn[nH]c2=S)cc1OCC,1%,11µM*,-13%,-5%,5%
O=C(O)c1ccc(N=NNc2cccc([N+](=O)[O-])c2)cc1,-1%,14%,-22%,-16%,-22%
COc1ccccc1OCC(=O)OC/C(O)=C(\C#N)c1nc2ccccc2[nH]1,4%,11%,-5%,?,?
CCCC(=O)Nc1nnc(-c2ccc(Cl)s2)o1,-3%,8.9µM*,?,-16%,-6%
COc1ccccc1NC(=O)C(=O)NCC(c1ccc2c(c1)OCO2)N1CCN(C)CC1 (centres undefined),.,.,.,-16%,-13%
CO[C@@H]1COC(=O)C/C=C\[C@H](C)COC(=O)[C@H](Cc2ccccc2)NC(=O)C/C=C\[C@H]1C,.,11%[10 µM],5%[10 µM],.,.
O=C(CCCN1C(=O)/C(=C/c2ccccc2Cl)SC1=S)NNC(=O)c1ccccc1,-14%,3.2µM*,7.1µM*,?,?
COc1cc2nc(Nc3cccc(C)c3)nc(N)c2cc1OC,.,.,.,0%,?
Cc1ccc(NC(=O)CC2Oc3ccccc3NC2=O)cc1C (centres undefined),.,.,.,-1%,-15%
C=CCc1ccc(OCCOCCN(C)C)c(OC)c1,-3%,-2%,2%,-10%,?
SMILES,GLP-1R agonist,RORg inh,VP16 counter,GLP1R cytotox,GLP1R inv ag
Fc1ccc(NC(=S)NCCc2ccc(Cl)cc2)cc1,1%,1.1µM*,3.2µM*,-3%,?
O=C(Nc1nnc(-c2cccs2)o1)c1cccc(F)c1,-4%,.,.,?,?
O=C(NC(=S)Nc1cccc(Cl)c1Cl)C1CC1,11%,2.5µM*,4.5µM*,?,?
Fc1ccc(C(c2nnnn2CCc2ccccc2)N2CCCc3ccccc32)cc1 (centres undefined),-4%,6%,2%,-8%,2.8µM*
Cc1c(Cl)cccc1NC(CC(=O)c1ccccc1)C(=O)OCC(=O)c1cccs1 (centres undefined),-2%,11µM*,7.9µM*,-7%,-1%
COc1ccc(C2CC(c3ccc(OC)cc3)n3nc(NC(=O)c4ccco4)nc3N2)cc1 (centres undefined),0%,6.3µM*,16µM*,-4%,-19%
Cc1nc2ccccc2n1/N=C/c1ccc([N+](=O)[O-])s1,5%,-51%,6.3µM*,-8%,3%

# Bioassay records from PubChem BioAssay.
